Source: the supplement of paper PMC6555819

Experiments:
Assay in all cases: PBM binding z-score (relative to random genomic background probes); higher = stronger binding; sequences stand for … in GC…GCGATTGACAGCGTAGAATGAAGG
[1] = test system: FXR:RXRa (NR concentration 270 nM, RXRa partner concentration 90 nM)
Procedure, shortened: (§1)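 Each nuclear receptor dimer, without ligand, was incubated for 1 h on custom Agilent 4×180K protein-binding microarrays. Binding was detected with antibodies against each partner (one per run), and scanned fluorescence was regression-normalized. The binding z-scores are referenced to random human genomic background probes.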

[2] = test system: LXRa:RXRa (NR concentration 270 nM, RXRa partner concentration 90 nM)
Procedure, shortened: as §1

[3] = test system: LXRa homodimer (NR concentration 270 nM)
Procedure, shortened: as §1

[4] = test system: LXRb:RXRa (NR concentration 270 nM, RXRa partner concentration 90 nM)
Procedure, shortened: as §1

[5] = test system: LXRb homodimer (NR concentration 270 nM)
Procedure, shortened: as §1

[6] = test system: PPARa:RXRa (NR concentration 270 nM, RXRa partner concentration 90 nM)
Procedure, shortened: as §1

[7] = test system: PPARg:RXRa (NR concentration 180 nM, RXRa partner concentration 90 nM)
Procedure, shortened: as §1

[8] = test system: PPARg:RXRa 270nM:90nM, anti-RXR (NR concentration 270 nM, RXRa partner concentration 90 nM)
Procedure, shortened: as §1

[9] = test system: PPARg:RXRa 30nM:10nM, anti-RXR (NR concentration 30 nM, RXRa partner concentration 10 nM)
Procedure, shortened: as §1

[10] = test system: PPARg:RXRa 90nM:30nM, anti-RXR (NR concentration 90 nM, RXRa partner concentration 30 nM)
Procedure, shortened: as §1

Row | Sequence | PBM binding z-score [1] | PBM binding z-score [2] | PBM binding z-score [3] | PBM binding z-score [4] | PBM binding z-score [5] | PBM binding z-score [6] | PBM binding z-score [7] | PBM binding z-score [8] | PBM binding z-score [9] | PBM binding z-score [10]
1 | AGAACGAGGGCACGCTGAGTTGATAGGAGAGTAG | 0.875 | 0.502 | -0.34 | 0.213 | -0.689 | 2.07 | 2.14 | 1.82 | 0.367 | 1.14
2 | AGTCAAAGTTCATCTAGGAAACGTAAGATATGCT | 6.71 | 5.87 | 4.88 | 3.9 | 2.09 | 4.85 | 6.43 | 6.21 | 3.53 | 5.16
3 | GCTCGGAGGACAAGGGCAGAGCTTTGTCCGTAGA | -0.487 | -0.674 | -0.975 | -1.04 | -1.47 | -0.451 | -0.879 | -0.532 | -1.18 | -0.777
4 | ATTACAGGGTCACTAGGCCAGAGTAGGTACGAAT | 6.12 | 4.57 | 0.484 | 3.59 | 1.62 | 5.94 | 8.17 | 6.86 | 3.45 | 5.84
5 | CGAACTAGGTTATCCAGGACAGTGAATACATTGA | 0.556 | 0.403 | 0.239 | 0.204 | -0.168 | 2.31 | 2.82 | 2.24 | 0.585 | 1.4
6 | CCTACTTGGTCAAGGTCACACACGCTATAGGTAC | 4.25 | 4.24 | 2.32 | 4.05 | 1.7 | 4.33 | 3.75 | 3.87 | 1.38 | 2.72
7 | CCGAGTAGGTTATGGGGCACTCAGGCAACGGTGA | 0.104 | 0.294 | -0.464 | 0.136 | -0.707 | 2.08 | 3.55 | 4.33 | 2.45 | 4.11
8 | CCTACTGGGCCATTCAGCGGTCATTGATCATATG | -0.0404 | 0.756 | 3.78 | 0.208 | -0.516 | 0.727 | 0.533 | 0.538 | -0.375 | 0.242
9 | AATACAGGGTCATCCTAGGCCAGAGTACGCACAG | 7.59 | 6.64 | 3.26 | 5.25 | 1.72 | 6.4 | 6.74 | 5.93 | 2.82 | 4.48
10 | CCTACTGGGCCCCGAAAGGTCATTGATTCAGTGA | 3.17 | 4.07 | 4.02 | 3.98 | 0.0468 | 3.93 | 1.14 | 2.68 | 0.29 | 1.58
11 | GCATATAGGTAATACAAGATGAAAGTCCGATTGT | 0.0179 | -0.186 | -0.106 | -0.218 | -0.326 | 0.682 | 1.32 | 0.766 | 0.378 | 0.376
12 | CGAACTAGGTCATTCACAGGACAGTGAATAGTAA | 4.72 | 3.19 | 0.593 | 2.48 | 0.493 | 4.67 | 7.34 | 6.26 | 3.72 | 5.9
